Measurements reported in paper PMC9911399, “Two distinct binding modes provide the RNA-binding protein RbFox with extraordinary sequence specificity”.
Substitutions are numbered along the chain they refer to; changes in the protein carry UniProt numbers. The full ranking holds about 16,000 sequences; the median of “ka relative to ugcaugu” is about 0.0091, and the highest 2% start at about 0.032. The full list was thinned out, with the highest values kept by preference.

T1: RBFOX1 RRM (Homo sapiens, UniProt Q9NWB1 109-208)
T1 sequence: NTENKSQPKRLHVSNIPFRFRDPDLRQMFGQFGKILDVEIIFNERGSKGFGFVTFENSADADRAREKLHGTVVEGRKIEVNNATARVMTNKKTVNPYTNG

B1: UGCGUGU (DNA:RNA)
RNA: GGGAGACCGGAAUUCAGAUUGUCCUGCGUGUUUAAAUCCCGUCGUAGCCACCA
DNA 1: CAATCTGAATTCCGGTCTCCC
DNA 2: TGGTGGCTACGACGGGATT
B2: UGCGUCC (DNA:RNA)
RNA: B1 RNA with G30C, U31C
DNA 1: CAATCTGAATTCCGGTCTCCC
DNA 2: TGGTGGCTACGACGGGATT
B3: CGCGUGC (DNA:RNA)
RNA: B1 RNA with U25C, U31C
DNA 1: CAATCTGAATTCCGGTCTCCC
DNA 2: TGGTGGCTACGACGGGATT
B4: UGCUGCG (DNA:RNA)
RNA: B1 RNA with G28U, U29G, G30C, U31G
DNA 1: CAATCTGAATTCCGGTCTCCC
DNA 2: TGGTGGCTACGACGGGATT
B5: UGCGUUU (DNA:RNA)
RNA: B1 RNA with G30U
DNA 1: CAATCTGAATTCCGGTCTCCC
DNA 2: TGGTGGCTACGACGGGATT
B6: UCCUGCG (DNA:RNA)
RNA: B1 RNA with G26C, G28U, U29G, G30C, U31G
DNA 1: CAATCTGAATTCCGGTCTCCC
DNA 2: TGGTGGCTACGACGGGATT
B7: UGCGUCG (DNA:RNA)
RNA: B1 RNA with G30C, U31G
DNA 1: CAATCTGAATTCCGGTCTCCC
DNA 2: TGGTGGCTACGACGGGATT
B8: UGCGCGU (DNA:RNA)
RNA: B1 RNA with U29C
DNA 1: CAATCTGAATTCCGGTCTCCC
DNA 2: TGGTGGCTACGACGGGATT
B9: UGUGUCC (DNA:RNA)
RNA: B1 RNA with C27U, G30C, U31C
DNA 1: CAATCTGAATTCCGGTCTCCC
DNA 2: TGGTGGCTACGACGGGATT
B10: UGCGUGC (DNA:RNA)
RNA: B1 RNA with U31C
DNA 1: CAATCTGAATTCCGGTCTCCC
DNA 2: TGGTGGCTACGACGGGATT
B11: UUCGUGC (DNA:RNA)
RNA: B1 RNA with G26U, U31C
DNA 1: CAATCTGAATTCCGGTCTCCC
DNA 2: TGGTGGCTACGACGGGATT
B12: CUGCGUG (DNA:RNA)
RNA: GGGAGACCGGAAUUCAGAUUGUCCCUGCGUGUUAAAUCCCGUCGUAGCCACCA
DNA 1: CAATCTGAATTCCGGTCTCCC
DNA 2: TGGTGGCTACGACGGGATT

target: T1, RBFOX1 RRM; experiment: EMSA; HiTS-Eq, 1 nM pool, 10 min; buffer printed only for the single-RNA assays: 10 mM Tris pH 7.5, 150 mM NaCl, 3.4 mM EDTA, 0.001% NP-40, 30 C; details: tags: His6 N-terminal (pET28a); label: 5' 32P
How it was run: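 Relative association constants, normalised to the cognate motif, were derived by comparing read counts of each RNA species with those of the control reaction. The RNA sequenced was the free fraction, separated by 8% native PAGE after a 10 min equilibration in 50 µL of 1 nM 5′-radiolabelled RNA (7 randomized nucleotides) with increasing concentrations of purified wild-type or mutant RbFox RRM.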

Binder	binding signal
B1	0.0418 KA relative to UGCAUGU
B2	0.0132 KA relative to UGCAUGU
B3	0.0241 KA relative to UGCAUGU
B4	0.0333 KA relative to UGCAUGU
B5	0.0236 KA relative to UGCAUGU
B6	0.0166 KA relative to UGCAUGU
B7	0.0236 KA relative to UGCAUGU
B8	0.0288 KA relative to UGCAUGU
B9	0.0226 KA relative to UGCAUGU
B10	0.0465 KA relative to UGCAUGU
B11	0.0243 KA relative to UGCAUGU
B12	0.035 KA relative to UGCAUGU
